Measured values: PubChem BioAssay (NCI)
This is part of a sample that, as a whole, favours compounds with a hit. Of some 83,000 tested, about 20% had one in any assay.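 Negative percent growth values reflect cell death: -40 means 40% of the cells present at the start died, and -100 means all died.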 Calls of active or inactive are those of the source. The calls were made as follows: active = growth percent below 10; inactive = the rest.

test system: SF-295 CNS; experiment: NCI-60 one-dose screen, 48 h (100 = growth as untreated, 0 = no growth, -100 = all killed); conditions: 10 µM unless noted

| SMILES | growth |
| --- | --- |
| OC(CCC(O)(c1ccccc1)c1ccccc1)(c1ccccc1)c1ccccc1 | 65.1% (inactive) |
| S=C(c1ccccc1)N1CCN(c2cccc(Cl)c2)CC1 | 82.9% (inactive) |
| O=C1CN(CO)C(=O)CN1CO | 101% (inactive) |
| O=C(COC(=O)[C@H](C[Se][Se]C[C@H](NC(=O)c1ccc(Br)cc1F)C(=O)OCC(=O)c1ccc(F)cc1)NC(=O)c1ccc(Br)cc1F)c1ccc(F)cc1 | -65.8% (active) |
| CCOC(=O)C1C(=O)OC2CCCCC21 (stereo not given) | 114% (inactive) |
| COC(=O)[C@]1(CCSC)N[C@H](c2cn(-c3ccccc3)nc2C)[C@@H]2C(=O)N(c3ccccc3)C(=O)[C@@H]21 | 106% (inactive) |
| Cc1c(C(N)=O)sc2c1c(=O)n(Cc1ccccc1)c1nnc(SCC(=O)Nc3ccc(Cl)cc3)n21 | 49.4% (inactive) |
| O=C1OC(c2ccc(-c3ccccc3)cc2)=C/C1=C/c1cccs1 | 95.8% (inactive) |
| Oc1ccccc1/C=N\Nc1ccccc1 | 19.9% (inactive) |
| CCCCn1c(Cc2ccc(Cl)cc2)nc2cc(OC)c(OC)cc2c1=O | 71.1% (inactive) |
| Cn1[nH]cc(/C=N/C(N)=O)c1=O | 115% (inactive) |
| Cc1[nH]n(C(N)=S)c(=O)c1N=Nc1ccc(F)c(Cl)c1 | 103% (inactive) |
| CCSc1nnc2n(Cc3ccccc3)c(=O)c3c(C)c(C(N)=O)sc3n12 | 91.4% (inactive) |
| Cc1cc(C)c(OC(=O)CSc2nc3ccccc3c(=O)n2CCc2ccccc2)cc1C | 87.3% (inactive) |
| NC(=O)SCC(=O)Nc1ccccc1-c1ccccc1 | 109% (inactive) |
